# Source: article PMC4336329 (PLoS ONE, 2015)
# About 14,000 (4.5%) of roughly 310,000 compounds showed an effect of 50% or more. The effect is printed as a negative number. Many of the other results were omitted from the sample, so strong results are more common in it than they were.
# Target: human ether-à-go-go-related gene (hERG) potassium channel (human, UniProt Q12809)
# Assay: primary screen, population patch clamp on CHO cells stably expressing hERG; higher = less effect of the substance
# 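Note: peak tail current of the secondary pulse compared with the same well before compound.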
# Chain of human ether-à-go-go-related gene (hERG) potassium channel (Q12809 whole entry, looked up): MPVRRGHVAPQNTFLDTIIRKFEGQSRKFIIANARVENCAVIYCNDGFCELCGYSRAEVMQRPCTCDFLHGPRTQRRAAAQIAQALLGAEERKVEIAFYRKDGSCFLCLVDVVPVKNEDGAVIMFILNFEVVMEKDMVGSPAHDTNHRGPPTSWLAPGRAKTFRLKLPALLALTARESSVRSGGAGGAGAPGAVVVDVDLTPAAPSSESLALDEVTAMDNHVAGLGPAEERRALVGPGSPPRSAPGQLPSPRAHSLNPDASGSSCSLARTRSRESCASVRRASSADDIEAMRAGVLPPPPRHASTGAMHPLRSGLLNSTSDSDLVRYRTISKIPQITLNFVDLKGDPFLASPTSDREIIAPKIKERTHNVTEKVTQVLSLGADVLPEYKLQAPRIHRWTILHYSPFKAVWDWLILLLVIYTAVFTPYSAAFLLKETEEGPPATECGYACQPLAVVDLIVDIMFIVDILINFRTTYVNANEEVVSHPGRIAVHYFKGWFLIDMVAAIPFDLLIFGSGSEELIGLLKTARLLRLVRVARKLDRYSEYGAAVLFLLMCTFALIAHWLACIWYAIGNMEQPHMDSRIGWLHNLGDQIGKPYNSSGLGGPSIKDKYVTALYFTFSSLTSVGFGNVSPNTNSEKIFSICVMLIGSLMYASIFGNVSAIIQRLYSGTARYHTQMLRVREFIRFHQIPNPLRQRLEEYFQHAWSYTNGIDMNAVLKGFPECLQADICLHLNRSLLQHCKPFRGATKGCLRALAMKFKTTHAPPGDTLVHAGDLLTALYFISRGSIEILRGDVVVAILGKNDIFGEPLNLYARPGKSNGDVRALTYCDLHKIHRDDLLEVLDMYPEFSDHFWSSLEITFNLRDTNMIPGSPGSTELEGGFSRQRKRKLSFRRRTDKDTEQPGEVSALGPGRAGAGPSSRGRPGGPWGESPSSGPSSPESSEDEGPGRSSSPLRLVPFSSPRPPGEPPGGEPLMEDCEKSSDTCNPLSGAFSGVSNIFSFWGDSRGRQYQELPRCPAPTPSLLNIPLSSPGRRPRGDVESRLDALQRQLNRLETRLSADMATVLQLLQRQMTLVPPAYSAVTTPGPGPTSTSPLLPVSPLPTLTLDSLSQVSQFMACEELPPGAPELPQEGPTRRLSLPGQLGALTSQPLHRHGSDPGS
row,Structure (SMILES),"hERG current change (%, negative = inhibition) at 10uM"
1,CC(C)(C)C(=O)N1CCN(c2ccc(NC(=O)c3ccc([N+](=O)[O-])o3)cc2)CC1,10.2%
2,CCCC12CN3CC(C)(CN(C1)C3c1cccs1)C2=O (stereo not shown),-7.68%
3,CCOC(=O)N1CCN(C(=O)C2CCN(Cc3nc(-c4ccccc4C)oc3C)CC2)CC1,-58.3%
4,COCCCn1c(Cc2csc(Nc3ccc(F)cc3)n2)nnc1SCC(N)=O,-5.91%
5,O=C(CSc1ccc(-c2ccco2)nn1)Nc1ccc(F)cc1,-68.5%
6,CCCC[N+]12C3C[C@H](C4[C@H](O)[C@]5(C[C@@H]41)c1ccccc1N(C)[C@@H]35)[C@H](CC)[C@H]2O.[I-] (stereo partly shown),-56.4%
7,C[C@]12C=CC(=O)C=C1CC[C@@H]1[C@@H]2[C@@H](O)C[C@@]2(C)[C@H]1CC[C@]2(O)C(=O)COC(=O)CCC(=O)NCCc1ccc(O)cc1,12.8%
8,COC(=O)Nc1sc2c(c1C(N)=O)CCCCCC2,11.9%
9,Cc1[nH]c2ccc(F)cc2c1CCN(Cc1ccncc1)C(=S)Nc1ccc(F)cc1,-38.4%
10,Cl.O=[N+]([O-])c1ccc(N2CCCNCC2)c2ncccc12,-64.8%
11,Cc1ccccc1-c1nc(CN2CCC(C(=O)N3CCC(C(N)=O)CC3)CC2)c(C)o1,2.7%
12,O=C(O)CCc1nc2cccnc2n1Cc1ccccc1,-24.6%
13,O=C(Cn1c(=O)n(Cc2ccco2)c(=O)c2c3c(sc21)CCCC3)Nc1ccccc1,18%
14,CN(CCc1cnn(C)c1)Cc1cn(C)nc1-c1ccc2c(c1)OCCO2,5.94%
15,Cc1ccc(C(=O)NCN2CCN(c3ccc(F)cc3)CC2)cc1,-28.9%
16,COc1cc(C)c(CN2CC=C(c3ccc(F)cc3)CC2)cc1C,-37.2%
17,Cc1ccc(S(=O)(=O)NCCCCCC(=O)NC(C)(C)CO)cc1,13.7%
18,C(=N\Nc1nc(-c2ccccc2)cs1)/c1cccs1,18.5%
19,COc1ccccc1N1CCN(C(=O)CCCn2nc(C)c([N+](=O)[O-])c2C)CC1,-19.1%
20,Cc1ccc(NC(=O)CSc2nc(N)cc(N)n2)cc1S(=O)(=O)N1CCOCC1,7.71%
21,O=C(CCSc1nc(-c2ccco2)cc(C(F)(F)F)n1)NCC1CCCO1 (stereo not shown),-8.69%
22,CSc1ccc(CN(C)CCc2ccccn2)cc1.O=C(O)C(=O)O,-64.4%
23,CN1CCN(C(=O)c2cnn(-c3ccccc3)c2NC(=O)c2ccc([N+](=O)[O-])cc2)CC1,-51.6%
24,CCN(Cc1ccccc1)C1CCN(Cc2ccccc2)CC1,-14.9%
25,O=c1cc(CN2CCOCC2)c2ccc(O)c(O)c2o1,10.1%
26,Cc1cccc(CCN2C(Nc3ccccc3)=NC[C@@H]2C)c1,-23%
27,O=C(c1ccc(-n2cncn2)c([N+](=O)[O-])c1)N1CCN(S(=O)(=O)c2cccc(F)c2)CC1,-71.9%
28,Cc1ccccc1NC(=O)NCCCN1CCCC1,26.6%

row,Structure (SMILES),"hERG current change (%, negative = inhibition) at 10uM"
1,CSc1ccccc1NC(=O)CN1CCCCC1,8.96%
2,O=S(=O)(NCc1cccnc1)c1ccc2c(c1)OCCO2,0.45%
3,C=CCn1cc(C(=O)OC)c(=O)c2cc(S(=O)(=O)N3CCCCCC3)ccc21,-0.223%
4,CC1(C)CC(NCc2ccccc2)CCO1.Cl (stereo not shown),5.1%
5,COc1ccccc1CCCNC(=O)C1CCC(=O)N(CCc2cccc(F)c2)C1 (stereo not shown),-19.1%
6,COc1ccc(CN2CCCC(CNC(=O)c3ccc(F)cc3)C2)c(C)c1C (stereo not shown),-75.5%
7,COc1ccc(C2CC(c3ccc(OC)cc3)n3nc(NC(=O)c4cccs4)nc3N2)cc1 (stereo not shown),-13.9%
8,CCN(CC)c1ccc(/C=N/Nc2nc(C)cc(C)n2)c(O)c1,-7.99%
9,Cc1ccc2oc(C(=O)N(C)CCC(O)c3ccccc3)c(C)c2c1 (stereo not shown),11.5%
10,COc1ccccc1Cn1c(-c2ccco2)nc2nc3ccccc3nc21,-4.67%
11,COc1ccc(Nc2nc(N3CCCC3)nc3ccccc23)c(OC)c1,-44.6%
12,S=C(NCc1ccco1)Nc1cccc(Cl)c1Cl,-3.13%
13,COc1ccc(CCN(C)CCC(=O)Nc2ccc(C)cc2)cc1OC.Cl,-64.3%
14,Cc1ccc(OCCC(=O)Nc2ccc(S(=O)(=O)Nc3cc(C)nc(C)n3)cc2)cc1,1.18%
15,Cl.c1ccc2c(N3CCNCC3)cccc2c1,10.9%
16,O=C(/C=C/c1ccc([N+](=O)[O-])cc1)NCc1ccco1,-24.1%
17,Cc1ccc(C(c2nnnn2CCc2ccccc2)N2CCC(C)CC2)cc1.Cl (stereo not shown),13.8%
18,COc1ccc(Cn2nnnc2C(c2cc3cc(C)ccc3[nH]c2=O)N2CCN(C)CC2)cc1 (stereo not shown),-24.4%
19,CCOc1cc(NC2CS(=O)(=O)CC2O)c(OCC)cc1NC(=O)c1ccccc1 (stereo not shown),5.95%
20,CCOc1ccccc1C(=O)NCCCCNC(=O)c1ccccc1OCC,-31.4%
21,c1ccc(-n2ncc3c2ncn2nc(-c4ccco4)nc32)cc1,13.3%
22,COc1ccc(OC)c(/C=C/C(=O)OCC(=O)NC2CCCCCCC2)c1,-4.68%
23,CCCC(=O)N(CCN1CCOCC1)c1nc2c(OC)ccc(OC)c2s1.Cl,-15.5%
24,Cc1ccc(C)c(NC(=O)Cc2nc(CCl)cs2)c1,-14.1%
25,CCN1CCN(c2ncnc3sc(C)c(-c4ccccc4)c23)CC1,-57.1%
26,Cc1ccc(-c2nc(CS(=O)CC(=O)NCCN3CCCC3)c(C)o2)cc1 (stereo not shown),-5.74%
27,COC(=O)C1=C(C(=O)OC)[C@@H]2N(C)c3ccccc3[C@@]23C[C@@H](C(=O)OC)N=C3N1,-2.81%
